# Screening results (PubChem)
# In the library only some 1.6% were active in any assay of this set; here they are far more common.
# KCNQ2 inh = inhibitors of rat KCNQ2 potassium channel; CHO-K1 KCNQ2, FluxOR thallium flux, 20 min; active compounds read low; O88943; 310,000 compounds, 1.1% hits; B-score at 10 µM;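 active = fluorescence ratio B-score at most minus 3 library SDs, with starting brightness B-score within 2 library SDs, cut at about -5.5 in these data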
# KCNQ2 pot = KCNQ2 (rat) channel potentiation; CHO-K1 KCNQ2, FluxOR thallium flux fluorescence; active compounds read high; B-score at 10 µM; 310,000 compounds, 0.54% hits;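 active = fluorescence ratio B-score at least 3 SD of library B-scores, with initial fluorescence B-score within 3 of them, cut at about 5.3 in these data; same plate scores as AID 2156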;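 also: B-score of peak minus minimum over baseline fluorescence ratio after K+ and Tl+ stimulus; positive B-score means potentiation of KCNQ2 with more thallium influx and brighter signal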
# KCNQ2 inh conf = confirmation of rat KCNQ2 potassium channel inhibitors. KCNQ2-expressing cells, thallium flux, inhibition; active compounds read low. 1,000 compounds, 57% hits. shares compounds with KCNQ2 inh. activity change, negative = inhibition, % at 10 µM;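 also: 0% = vehicle wells and values are ratio percent relative to vehicle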
# KCNQ1 spec = selectivity of KCNQ2 inhibitors against human KCNQ1. shares compounds with KCNQ2 inh. KCNQ1-expressing cells, FluxOR thallium flux fluorescence; active compounds read low. activity change, negative = inhibition, % at 10 µM. 1,000 compounds, 15% hits;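 active = activity change at least 3 SD of negative controls below their mean in both duplicate wells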;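 also: CHO cells stably transfected with KCNQ1 and depolarized by potassium stimulus; peak minus minimum fluorescence over baseline after thallium addition; 0% = vehicle negative control and -100% = blank without thallium stimulus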
# CHO parental ctr = activity in parental CHO cells lacking KCNQ2; shares compounds with KCNQ2 inh; thallium flux counter-screen; active compounds read low; activity change, % at 10 µM; 1,000 compounds, 14% hits;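 also: 0% = vehicle negative controls with stimulus buffer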
# * hit, by the source's call; i = inactive; nt = no result given. Unless noted, no rule for the calls is given here.
SMILES,KCNQ2 inh,KCNQ2 pot,others
O=C(c1cc(-c2ccccc2)nc2ccccc12)N1CCCc2ccccc21,i,nt,
O=[N+]([O-])c1c(Nc2ccccc2O)ccc2nonc12,i,1.27,
COCCNC(=O)C1CCCN(S(=O)(=O)c2cccc3nsnc23)C1 (centres undefined),i,0.01,
Cc1cc(Cl)ccc1OC(C)C(=O)NCCc1ccc2c(c1)OCCO2 (centres undefined),i,nt,
Cc1ccc(C)c(-n2nnnc2SCC(=O)NNC(=O)c2ccco2)c1,i,nt,
CC1(C)C2CCC1(C)C(OC(=O)C[n+]1ccccc1)C2 (centres undefined),i,nt,
COc1ccc(-c2noc(-c3ccccc3-c3ccccc3)n2)cc1OC,-8.9*,-8.9,KCNQ2 inh conf=i;KCNQ1 spec=i;CHO parental ctr=i
O=Nc1c(O)n(Cc2ccc(Cl)cc2)c2ccccc12,i,nt,
c1ccc(SCCCCNC2CCCC2)cc1,i,1.17,
CN(C)CCCOC(=O)COc1ccc(Br)cc1,i,nt,
COC(=O)C(Nc1ccccc1Cl)(c1cc(C)c(O)c(C)c1)C(F)(F)F (centres undefined),-7.99*,-7.99,
O=C(CSc1ncnc2scc(-c3ccccc3)c12)N1CCN(c2ccccc2F)CC1,-6.19*,-6.19,
O=C(NCc1cccc(Cl)c1)c1ccc(CS(=O)Cc2ccc(Cl)cc2)o1 (centres undefined),i,nt,
CCCN(CCC)C(=O)Cn1c(=O)c2sccc2n2c(=S)sc(-c3ccccc3)c12,i,nt,
O=C(Nc1ccccc1Cl)NC1CCCCCCC1,i,0.88,
COC(=O)Nc1ccc(=O)n(Cc2c(Cl)cccc2Cl)c1,i,0.54,
COc1ccccc1C(=O)NC(=S)Nc1cccc2cc(O)ccc12,-7.93*,-7.93,
Cc1cccc(OCC(=O)Nc2ccccc2C(F)(F)F)c1,i,nt,
O=C(Nc1ccccc1N1CCCCC1)c1ncoc1-c1ccc(F)cc1,-7.1*,-7.1,KCNQ2 inh conf=i;KCNQ1 spec=i;CHO parental ctr=i
Cc1cc(Oc2ccc(=O)n(C)n2)nc(=S)[nH]1,i,nt,
O=C(NC(NCC1CCCO1)C(Cl)(Cl)Cl)c1cccc2ccccc12 (centres undefined),-8.59*,-8.59,KCNQ2 inh conf=i;KCNQ1 spec=i;CHO parental ctr=i
CCOc1ccccc1C(=O)OCC(=O)Nc1ccc(OC(F)F)cc1,i,0.63,
CCc1ccccc1Nc1nc(N)nc(COC(=O)c2cccn2C)n1,i,0.01,
COc1ccccc1C(CNC(=O)c1ccc(NS(=O)(=O)c2ccc3c(c2)OCCO3)cc1)N(C)C (centres undefined),i,nt,
Cc1sc2nc(SCC(=O)NCc3ccco3)n(C)c(=O)c2c1C,i,nt,
SMILES,KCNQ2 inh,KCNQ2 pot,others
CCn1c(SCC(=O)c2ccccc2)nc2ccccc2c1=O,i,0.74,
CC(C)(Oc1ccc(Cl)cc1)C(=O)N1CCN(c2ccccn2)CC1,-7.38*,-7.38,KCNQ2 inh conf=i;KCNQ1 spec=i;CHO parental ctr=i
CCOc1ccc(N(CC(=O)N2CC=C(c3ccccc3)CC2)S(=O)(=O)c2c(C)noc2C)cc1,-8.62*,-8.62,KCNQ2 inh conf=i;KCNQ1 spec=i;CHO parental ctr=i
COc1cc(/C=N/N=C(N)N)ccc1OCc1ccc(Cl)cc1,-9.37*,-9.37,KCNQ2 inh conf=i;KCNQ1 spec=i;CHO parental ctr=i
COc1cc(C2CC(=O)Nc3ccccc3S2)cc(OC)c1OC (centres undefined),-8.47*,-8.47,KCNQ2 inh conf=i;KCNQ1 spec=i;CHO parental ctr=i
COc1ccccc1N1CCN(/N=C\c2sccc2C)CC1,-6.19*,-6.19,
CCOC(=O)N1CCN(C(=O)CN(c2cccc(C)c2)S(=O)(=O)c2ccc(C)cc2)CC1,i,1.05,
CN(C)/C=C(/C#N)C(=O)c1cccc(Oc2ccc(C(C)(C)C)cc2)c1,-7.75*,-7.75,
CCOC(=O)C1(CCc2ccccc2)CCN(Cc2ccc(C(=O)OC)cc2)CC1,-5.65*,-5.65,
COc1ccc2oc(C(=O)N3CCN(C(=O)c4ccco4)CC3)c(C)c2c1,i,3.3,
Fc1ccc(C(c2ccc(F)cc2)N2CCN(C/C=C/c3ccccc3)CC2)cc1,-8.64*,-8.64,KCNQ2 inh conf=i;KCNQ1 spec=i;CHO parental ctr=i
CC1CCN(CC(=O)Nc2nc(-c3ccccc3)cs2)CC1,-7.34*,-7.34,KCNQ2 inh conf=i;KCNQ1 spec=i;CHO parental ctr=i
Cc1cc(C)n(-c2nc3ccccc3c(=O)n2OCc2ccc(F)cc2)n1,i,nt,
Cn1c(COc2ccccc2O)[n+](C)c2ccccc21,i,nt,
CC(NC(=O)c1ccc(Br)cc1)c1ccccc1 (centres undefined),i,2.61,
CCOC(=O)c1c(-c2cccs2)csc1NC(=O)c1ccncc1,i,0.91,
OC(CNCc1ccccc1)COc1ccccc1 (centres undefined),i,nt,
Cc1ccccc1Nc1nc(N)c2ccccc2n1,i,0.58,
CC1Cc2ccccc2N1C(=O)CNc1ccccc1N1CCCCC1 (centres undefined),-8.36*,-8.36,KCNQ2 inh conf=i;KCNQ1 spec=i;CHO parental ctr=i
S=C(NCCCN1CCOCC1)N1CCN(c2cccc(Cl)c2)CC1,i,2.44,
COc1ccccc1NC(=O)Cc1csc(NC(=O)c2ccccc2)n1,i,0.37,
O=C(/C=C/c1cccc(C(F)(F)F)c1)Nc1cccc(C(F)(F)F)c1,-8.24*,-8.24,KCNQ2 inh conf=i;KCNQ1 spec=i;CHO parental ctr=i
CCOC(CCn1c(SCc2cccc([N+](=O)[O-])c2)nc2ccccc2c1=O)OCC,-7.29*,-7.29,KCNQ2 inh conf=i;KCNQ1 spec=i;CHO parental ctr=i
Cc1cc(C)c(S(=O)(=O)c2ccc(C(C)(C)C)cc2)c(Cl)n1,i,nt,
COc1ccc(NC(=O)c2cccnc2SC)cc1S(=O)(=O)N1CCCCC1,i,0.45,
SMILES,KCNQ2 inh,KCNQ2 pot,others
Cc1cccc(CCN(CC(=O)NCc2ccc(F)cc2)C(=O)c2csnn2)c1,i,nt,
COc1cccc(-c2nc(CS(=O)(=O)CC(=O)NCCCc3ccccc3)c(C)o2)c1,i,nt,
Cc1ccc(-c2cccc(C(=O)NCc3ccccc3)n2)c2ccccc12,i,nt,
COc1ccc(C(=O)N2CCN(C)C(=O)[C@@H]2C)cc1OC1CCN(C(C)=O)CC1,i,1.05,
C=C(C)C1CC=C(C)/C(=N/NC(=O)COc2cccc3ccccc23)C1 (centres undefined),-9.24*,-9.24,KCNQ2 inh conf=i;KCNQ1 spec=i;CHO parental ctr=i
Oc1ccc(/C=N/n2c(C3CCCCC3)n[nH]c2=S)c(O)c1,i,nt,
CCCn1c(=O)c(C(=O)NCCc2ccccc2)c(O)c2ccccc21,i,nt,
CC1CC(C)CN(C(=O)C(Cc2ccccc2)NC(=O)c2ccccc2)C1 (centres undefined),-6.97*,-6.97,KCNQ2 inh conf=i;KCNQ1 spec=i;CHO parental ctr=i
CCN(CC)S(=O)(=O)c1ccc(O)c(NS(=O)(=O)c2ccccc2F)c1,i,nt,
S=C(Nc1ccc(Cl)cc1Cl)NC1CCN(Cc2ccccc2)CC1,i,0.91,
CCCCCCCCN1[C@@H](CC(=O)OCC)c2cc(F)ccc2S1(=O)=O,i,nt,
